# Laboratory results reported in PubChem BioAssay (Tox21).
# Several values for one entry are separate records, joined by “and”; a condition that tells them apart may be missing. Equal values may be shown once. A number with no mark means an inactive call. Results filed as inconclusive are left out. Entries that show only a call come without a potency. Activity calls are given as the source filed them. Unless noted, calls come from the whole dose curve; as a rule, active = well fitted curve in the direction sought with a large enough effect in the repeat runs; inconclusive = weak or mixed curves; inactive = no such curve, though single readings can be large; an effect the other way counts as inactive or inconclusive.
# What was measured:
# [1] = qHTS assay for small molecules that induce genotoxicity in human embryonic kidney cells expressing luciferase-tagged ATAD5 (AID 651632); note: nearly all actives have a fitted effect of over 15% in size; note: potency is the fitted concentration of half-maximal effect
# In short: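 Luminescence read-out: after 16 hr compound exposure at 37C, ATAD5-luciferase HEK293T cells received Amplite, 30 min RT, then CCD imaging. A rise in signal marks genotoxic stress.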
# [2] = qHTS assay for small molecule agonists of the p53 signaling pathway - cell viability (AID 651633; calls by dose curve; note: nearly all actives have a fitted effect of over 30% in size; note: potency is the fitted concentration of half-maximal effect)
# In short: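 Viability counter-read: CellTiter-Glo luminescence (30 min, room temperature) in the same p53RE-bla plates. These plates had been exposed to compounds for 16 h at 37 C.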
# [3] = qHTS assay for small molecules that induce genotoxicity in human embryonic kidney cells expressing luciferase-tagged ATAD5 - cell viability (AID 651634; calls by dose curve; note: nearly all actives have a fitted effect of over 25% in size; note: potency is the fitted concentration of half-maximal effect)
# In short: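 HEK293T ATAD5-luc cells, 2,000/well; compound 15.5 hr, 37C/5% CO2; CellTiter-Fluor 30 min, 37C; fluorescence read.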
# [4] = qHTS assay for small molecule disruptors of the mitochondrial membrane potential - cell viability (AID 720634; calls by dose curve; note: nearly all actives have a fitted effect of over 20% in size; note: potency is the fitted concentration of half-maximal effect)
# In short: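 Luminescence from CellTiter-Glo (ATP content) gave viability in HepG2 cells, read in the same wells as the MMP dye assay after 1 hr compound exposure at 37 C.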
# [5] = qHTS assay for small molecule disruptors of the mitochondrial membrane potential (AID 720635); note: potency is the fitted concentration of half-maximal effect
# In short: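 Mitochondrial membrane potential tracked with Mito-MPS dye, red aggregates (ex 540/em 590 nm) against green monomers (ex 490/em 535 nm). Compound treatment 1 hr at 37C, dye 30 min in HepG2.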
# [6] = qHTS assay to test for compound auto fluorescence at 590 nm (red) in HepG2 cells (AID 720674)
# In short: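 1 hr compound incubation on HepG2 cells, 37 C, 5% CO2; plate read ex 540 nm / em 590 nm; intensities reported as Rose Bengal sodium equivalents.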
# [7] = qHTS assay to test for compound auto fluorescence at 535 nm (green) in HepG2 cells (AID 720675)
# [8] = qHTS assay to test for compound auto fluorescence at 460 nm (blue) in HEK293 cells (AID 720678); note: potency is the fitted concentration of half-maximal effect
# In short: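 Intrinsic compound fluorescence is recorded in live HEK293 cultures after overnight incubation at 37C, 5% CO2, using excitation 405 nm and emission 460 nm. Values are referenced to triamterene.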
# [9] = qHTS assay to test for compound auto fluorescence at 590 nm (red) in HEK293 cells (AID 720679)
# In short: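 Red autofluorescence, HEK293 cells: 2,000 cells/well; attach 4-5 hr 37C; add 23 nL cpd or DMSO; incubate o/n 37C 5% CO2; read Ex540/Em590; Rose Bengal sodium reference.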
# Tags give direction and shape of the fitted curve or compound fluorescence and quenching.
SMILES,Potency [1],Potency [2],Potency [3],Potency [4],Potency [5],outcome [6],outcome [7],Potency [8],outcome [9],"fluorescence, % of fluorescein control [7]","fluorescence, % of triamterene [8]","fluorescence, % of fluorescent control [9]"
O=C(CCCN1CCC2(CC1)C(=O)NCN2c1ccccc1)c1ccc(F)cc1,inactive,inactive,inactive,inactive,3.35 µM (active),inactive,inactive,inactive,inactive,–,–,–
O=C(CBr)c1ccc(O)cc1,inactive,inactive,inactive,inactive,–,inactive,inactive,inactive,inactive,–,–,–
CC(C)CC(C)(c1ccc(O)cc1)c1ccc(O)cc1,inactive,68.7 µM (active) and 61.1 µM (active),inactive,34.4 µM (active) and 27.3 µM (active),6.87 µM (active) and 6.86 µM (active),inactive,inactive,inactive,inactive,–,–,–
Oc1c(Br)c(Br)c(Br)c(Br)c1Br,inactive,17.3 µM (active),–,inactive,2.45 µM (active),inactive,inactive,inactive,inactive,–,–,–
O=S(=O)(c1ccc(Cl)cc1)c1ccc(Cl)cc1,inactive,inactive,inactive,–,4.92 µM (active),inactive,inactive,inactive,inactive,–,–,–
Oc1ccc(C2(c3ccc(O)cc3)CCCCC2)cc1,inactive,–,inactive,inactive,16.3 µM (active),inactive,inactive,inactive,inactive,–,–,–
C=CC(=O)OCC(COC(=O)C=C)(COC(=O)C=C)COC(=O)C=C,5.45 µM (active),6.86 µM (active),12.2 µM (active),inactive,–,inactive,inactive,inactive,inactive,–,–,–
Oc1c(Cl)c(Cl)cc(Cl)c1Cl,inactive,inactive,–,inactive,5.3 µM (active),inactive,inactive,inactive,inactive,–,–,–
CC1(C)[C@H](C(=O)O[C@H](C#N)c2cccc(Oc3ccccc3)c2)[C@@H]1/C=C(\Cl)C(F)(F)F,inactive,inactive,inactive,–,25.3 µM (active),inactive,inactive,inactive,inactive,–,–,–
CC1CCC(C(C)C)C(OC(=O)c2ccccc2N)C1 (centres undefined),inactive,26.6 µM (active) and 60.3 µM (active),inactive,–,13.3 µM (active) and 17 µM (active),–,inactive,inactive,inactive,–,–,–
O=[N+]([O-])c1ccc(Oc2ccc(C(F)(F)F)cc2[N+](=O)[O-])cc1,inactive,inactive,inactive,19.3 µM (active),12.2 µM (active),–,inactive,inactive,inactive,–,–,–
CCCCOCN(C(=O)CCl)c1c(CC)cccc1CC,inactive,inactive,inactive,–,–,inactive,inactive,inactive,inactive,–,–,–
Nc1ccc(Sc2ccc(N)cc2)cc1,inactive,inactive,inactive,inactive,–,inactive,inactive,inactive,inactive,–,–,–
COc1cccc(C(=O)CCN[C@@H](C)[C@H](O)c2ccccc2)c1,inactive,inactive,inactive,inactive,–,inactive,inactive,inactive,inactive,–,–,–
C[C@@H]1O[C@@H](O[C@@H]2C=C3CC[C@@H]4[C@H](CC[C@]5(C)[C@@H](c6ccc(=O)oc6)CC[C@]45O)[C@@]3(C)CC2)[C@H](O)[C@H](O)[C@H]1O,inactive,0.0072 µM (active),0.0227 µM (active),inactive,0.0639 µM (active),–,–,–,–,-0.0054% [at 18.6 µM],0.167% [at 18.6 µM],-0.104% [at 18.6 µM]
CC(C)CC(C)Nc1ccc(Nc2ccccc2)cc1 (centres undefined),inactive,53.5 µM (active),–,23.9 µM (active),13.4 µM (active),–,inactive,inactive,inactive,–,–,–
ClC1=C(Cl)[C@]2(Cl)[C@@H]3[C@@H]4C[C@@H]([C@H]5O[C@@H]45)[C@@H]3[C@@]1(Cl)C2(Cl)Cl,inactive,30.6 µM (active),inactive,–,19.3 µM (active),inactive,inactive,inactive,inactive,–,–,–

SMILES,Potency [1],Potency [2],Potency [3],Potency [4],Potency [5],outcome [6],outcome [7],Potency [8],outcome [9],"fluorescence, % of fluorescein control [7]","fluorescence, % of triamterene [8]","fluorescence, % of fluorescent control [9]"
Clc1ccc(C(Cl)(Cl)Cl)c(Cl)c1,inactive,inactive,inactive,inactive,61.6 µM (active),inactive,inactive,inactive,inactive,–,–,–
O=[N+]([O-])c1c2ccccc2cc2ccccc12,inactive,inactive,inactive,–,8.53 µM (active),inactive,inactive,inactive,inactive,–,–,–
ClCc1ccc(Cl)cc1Cl,inactive,inactive,–,inactive,–,–,inactive,inactive,inactive,–,–,–
CCCCCCCCCCCCCC[P+](CCCCCC)(CCCCCC)CCCCCC (tested in a mixture with another compound),inactive,15.4 µM (active),21.7 µM (active),24.3 µM (active),0.243 µM (active),inactive,inactive,inactive,inactive,–,–,–
C=CCC1=C(C)C(OC(=O)C2C(C=C(C)C)C2(C)C)CC1=O (centres undefined),inactive,64.8 µM (active),inactive,11.5 µM (active),5.78 µM (active),inactive,inactive,inactive,inactive,–,–,–
Cc1c(Cl)c(=O)oc2cc(OP(=O)(OCCCl)OCCCl)ccc12,inactive,inactive,inactive,inactive,–,inactive,inactive,12.6 µM [fluorescent] (active),inactive,–,–,–
C[C@]12Cc3nonc3C[C@@H]1CC[C@@H]1[C@@H]2CC[C@@]2(C)[C@H]1CC[C@]2(C)O,inactive,29.8 µM (active),–,–,–,inactive,inactive,inactive,inactive,–,–,–
O=c1ssc(Cl)c1Cl,inactive,54.5 µM (active),61.1 µM (active),61.1 µM (active),30.6 µM (active),–,inactive,inactive,inactive,–,–,–
O=[N+]([O-])c1ccc2ccc3cccc4ccc1c2c34,–,inactive,inactive,inactive,1.22 µM (active),inactive,inactive,inactive,inactive,–,–,–
O=[N+]([O-])c1cc(C(F)(F)F)c(Cl)c([N+](=O)[O-])c1Cl,–,27.3 µM (active),24.3 µM (active),15.4 µM (active),13.7 µM (active),inactive,inactive,inactive,inactive,–,–,–
CC(C)(C)c1ccc(CSc2cnn(C(C)(C)C)c(=O)c2Cl)cc1,–,inactive,inactive,24.3 µM (active),7.7 µM (active),inactive,inactive,inactive,inactive,–,–,–
CC(=O)Nc1ccc2c(c1)Cc1ccccc1-2,–,inactive,inactive,inactive,31.1 µM (active),inactive,inactive,inactive,inactive,–,–,–
Clc1ccc(C(c2ccc(Cl)cc2)C(Cl)(Cl)Cl)cc1,–,26.6 µM (active) and 48.9 µM (active) and 27.3 µM (active),inactive,inactive,21.1 µM (active) and 19.5 µM (active) and 15.4 µM (active),–,inactive,inactive,inactive,–,–,–
CC(C)[C@H](C(=O)OC(C#N)c1cccc(Oc2ccccc2)c1)c1ccc(OC(F)F)cc1 (some centres undefined),inactive,–,inactive,–,17.2 µM (active),inactive,inactive,inactive,inactive,–,–,–
S=C(SSC(=S)N1CCCCC1)N1CCCCC1,29.8 µM (active),–,inactive,inactive,inactive,–,inactive,inactive,inactive,–,–,–
CN(C)C(=S)S,–,inactive,inactive,inactive,inactive,inactive,inactive,inactive,inactive,–,–,–
